Screening results deposited in PubChem by National Center for Advancing Translational Sciences (NCATS).
Shown are actives, neighbours in structure and some others; about 12% of the full set was active somewhere.
BAZ2B block – inhibitors of human BAZ2B bromodomain; Potency, µM (highest dose often 114 µM), for inactives: top-dose activity change, negative = inhibition, actives largely listed as inhibitors; Q9UIF8; AlphaScreen BAZ2B-H3K14Ac peptide displacement; AID 504333; actives 4.4% (n = 360,000); also: % is scaled to controls: 0 for no effect and ±100 for the full control effect; nearly all actives have a fitted effect of over 60% in size
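Multi-concentration screen (max 110 uM) measuring displacement of acetylated histone H3 peptide from BAZ2B by AlphaScreen, using 50 nM protein, 50 nM peptide and 10 ug/mL streptavidin donor plus Ni-chelate acceptor beads.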
HP1b binding inh – blocks HP1-beta chromodomain binding to methylated histone tails; P83916; AlphaScreen HP1-beta / biotin-H3K9me3 peptide binding; Potency, µM (series often up to 114 µM), without a hit: top-dose activity change, negative = inhibition, usual class: inhibitors; actives 0.56% (n = 390,000); AID 540317; also: nearly all actives have a fitted effect of over 70% in size
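AlphaScreen: HP1-beta (50 nM) preformed 30 min with biotin-H3(1-18)K9me3 peptide (50 nM) in PBS pH 7.4, 0.01% Tween-20. Compound added for 30 min at RT, then streptavidin donor/nickel chelate acceptor beads (10 ug/mL) for 30 min.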
G9a inh – G9a (human) methyltransferase inhibition | G9a H3K9 monomethylation, AlphaScreen, 2 h | Potency, µM (series often up to 102 µM), inactives show at the top dose activity, negative = inhibition, actives largely listed as inhibitors | actives 8.8% (n = 350,000); also: % is scaled to controls: 0 for no effect and ±100 for the full control effect; nearly all actives have a fitted effect of over 75% in size
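Quantitative HTS format: methyltransferase activity on a biotin-tagged H3K9 peptide is measured by AlphaScreen, using a rabbit anti-monomethyl-H3K9 antibody with streptavidin donor and anti-IgG acceptor beads. Final levels are 20 nM enzyme, 500 nM peptide, 20 uM SAM; 2 h RT.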
Sfp PPTase inh – inhibitors of Bacillus subtilis Sfp phosphopantetheinyl transferase; Potency, µM, without a hit: largest response in the series, negative = inhibition, usual class: inhibitors; actives 3.5% (n = 310,000); Biochemical Sfp PPTase activity, qHTS; Q9F4F7; AID 1490;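 also: the enzyme is Sfp with the accession as filed and its product quenches rhodamine fluorescence; 0% = enzyme reaction without inhibitor and -100% = no enzyme wells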
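After 15 min at room temperature with compound, 15 nM Sfp received 5 uM rhodamine-CoA plus 12.5 uM BHQ-2-ybbR (50 mM Hepes pH 7.6, 10 mM MgCl2). Rate came from the fluorescence difference over 30 min, ex 525/em 598 nm.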
L3MBTL1 block – blocks human L3MBTL1 | AID 485360 | Q9Y468 | actives 0.66% (n = 230,000) | AlphaScreen L3MBTL1–H3K9me1 peptide binding | Potency, µM (titrated, usually from 57.1 µM), for the others: top-dose activity, negative = inhibition, most hits filed as inhibitors; also: % is scaled to controls: 0 for no effect and ±100 for the full control effect; nearly all actives have a fitted effect of over 60% in size
Target sequence (Q9Y468 whole entry, looked up): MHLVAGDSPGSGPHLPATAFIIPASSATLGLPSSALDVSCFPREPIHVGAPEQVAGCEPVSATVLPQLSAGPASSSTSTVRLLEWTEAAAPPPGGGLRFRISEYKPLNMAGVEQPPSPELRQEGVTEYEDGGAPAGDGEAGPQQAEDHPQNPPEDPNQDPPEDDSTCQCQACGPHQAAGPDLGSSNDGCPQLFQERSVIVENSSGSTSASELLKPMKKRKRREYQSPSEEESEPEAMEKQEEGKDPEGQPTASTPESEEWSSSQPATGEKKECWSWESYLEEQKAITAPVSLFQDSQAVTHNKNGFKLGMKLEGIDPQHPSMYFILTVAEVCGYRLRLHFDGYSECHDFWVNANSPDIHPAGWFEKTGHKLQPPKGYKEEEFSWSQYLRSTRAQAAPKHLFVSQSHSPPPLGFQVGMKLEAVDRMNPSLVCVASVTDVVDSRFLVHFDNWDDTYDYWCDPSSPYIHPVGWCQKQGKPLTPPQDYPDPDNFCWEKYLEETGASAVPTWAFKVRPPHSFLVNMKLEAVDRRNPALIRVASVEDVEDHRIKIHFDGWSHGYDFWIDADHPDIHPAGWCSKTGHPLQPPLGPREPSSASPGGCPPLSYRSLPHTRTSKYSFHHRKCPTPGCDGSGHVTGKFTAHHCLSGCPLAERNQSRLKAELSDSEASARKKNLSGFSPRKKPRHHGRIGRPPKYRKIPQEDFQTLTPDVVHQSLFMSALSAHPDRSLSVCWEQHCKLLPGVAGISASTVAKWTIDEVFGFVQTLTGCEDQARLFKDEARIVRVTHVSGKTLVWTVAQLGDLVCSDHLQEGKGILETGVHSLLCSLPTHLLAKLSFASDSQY
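AlphaScreen assay: L3MBTL1 (50 nM final) was preincubated 30 min at room temperature with biotinylated H3(1-15)K9me1 peptide (75 nM final), then 30 min with library compounds; streptavidin donor and nickel chelate acceptor beads (10 ug/mL final) added, 30 min dark.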
JMJD2A Tudor – JMJD2A Tudor domain (human) inhibition; O75164; AlphaScreen JMJD2A-Tudor / H3K4me3 peptide binding; Potency, µM (doses to about 114 µM), inactives show at the highest dose activity change, negative = inhibition, most hits filed as inhibitors; actives 4.4% (n = 390,000); also: % is scaled to controls: 0 for no effect and ±100 for the full control effect; nearly all actives have a fitted effect of over 50% in size
An asterisk follows results filed as active; u = inconclusive; x = not tested or not shown; [ ] = remark or other dose. Calls follow the shape of the dose curve; as a rule, active = well fitted curve in the direction sought with a large enough effect; inconclusive = small, poorly fitted or top-dose-only effect, or another doubt; inactive = no such curve, though single readings can be large; an effect the other way counts as inactive or inconclusive. Potency is read from the fitted curve at half-maximal effect.

SMILES	BAZ2B block	HP1b binding inh	G9a inh	Sfp PPTase inh	L3MBTL1 block	JMJD2A Tudor
COc1ccc(Nc2nc(C(=O)N(CCO)Cc3ccccc3)cs2)cc1	50µM*	17%	45µM*	-7%	-22%	-31%
c1ccc(Oc2cccc(OCCCCN3CCCC3)c2)cc1	56µM*	-28%	u	-17%	-26%	35µM*
O=C(c1cccs1)N(Cc1cccnc1)c1nc2ccc(F)cc2s1	-3%	36%	-13%[59 µM]	x	x	-9%
COc1ccc(OCC(=O)Nc2cccc(-c3nc4ccccc4s3)c2C)cc1	2%	66%	30%[59 µM]	x	x	3%
Cn1c(=O)c2c(SCC(=O)N3CCc4ccccc43)nc(-c3cccc(F)c3)nc2n(C)c1=O	2%	43%[57 µM]	-3%[59 µM]	x	x	-15%
NCCCC[C@@H]1NC(=O)c2cc([N+](=O)[O-])cc(F)c2NCCCC[C@@H](C(N)=O)NC(=O)[C@H](CCC(N)=O)NC1=O	-3%	28%	u	7%	5%	-18%
O=C(NCc1ccc2c(c1)OCO2)C(=O)NCC1CCCO1 (stereo not given)	0%	39%	17%[59 µM]	9%	x	-5%
NC(=S)N/N=C/c1ccc(-c2ccc(Cl)c(Cl)c2)o1	u	3%	-35%[59 µM]	45µM*	x	-28%
COC(=O)C1=C(C)NC(=O)/C1=C\c1cc(C)n(-c2ccccc2C)c1C	45µM*	-68%	45µM*	-14%	x	45µM*
COCc1cc(C)nc(OCC(=O)N/N=C/c2ccccc2O)c1C#N	79µM*	34%	47%	23%	-24%	-15%
CCCC(=O)NC(c1ccc(N(C)C)cc1)c1ccc2cccnc2c1O (stereo not given)	7%[0.457 µM]	-17%	4%[59 µM]	18%	u	22µM*
Oc1ccc(C(=S)N2CCCC2)cc1	-3%	-19%	x	20µM*	10%	-6%
C/C(=N\NC(=O)c1ccc(O)cc1)c1ccc(N2CCOCC2)cc1	0%	7%	x	-5%	11%	6%[11.4 µM]
COc1ccc(CC(=O)N(Cc2nc(-c3ccc(C)cc3)no2)C(C)C)cc1	1%	58%	5%[59 µM]	x	x	15%
Cc1cc(CC(=O)O)c(C)n1-c1ccc(Cl)cc1	x	x	-43%[12.7 µM]	-15%	x	x
CC(CNC(=O)c1cc2ccccn2n1)c1ccccc1 (stereo not given)	0%	39%	10%[59 µM]	x	x	2%
OCC1(CC2CCCCO2)CCN(C/C=C/c2ccccc2)CC1 (stereo not given)	16%	23%	8%	15%	-4%	-4%
Cc1ccccc1Nc1nnc(-c2ccc(C)c(S(=O)(=O)NCC3CCCO3)c2)c2ccccc12 (stereo not given)	-14%	18%	u	x	x	-12%
Cc1nnc(N/N=C/c2c[nH]c3ccccc23)[nH]c1=O	u	39%	x	-4%	x	-25%
CC(=O)c1c(C)oc2c(Cl)cc(NS(=O)(=O)c3cc(C)c(C)cc3C)cc12	15%	66%	14%[59 µM]	x	x	-9%
COc1cc(NC(=O)CN2CCN(c3ccccn3)CC2)cc(OC)c1OC	4%	2%	45µM*	13%	x	0%
Cc1c(C(=O)O)sc(=S)n1-c1ccccc1	-9%	47%	-6%	24%	6%	-17%
Cc1cccc(NC(=O)c2oc3ccc(S(=O)(=O)N(C)C4CCCCC4)cc3c2C)c1C	-4%	26%	14%[59 µM]	x	x	-23%
Cc1ccc2c(c1)c1c(n2CC(O)CNC2CCCC2)CCCC1 (stereo not given)	45µM*	u	20µM*	-6%	x	18µM*
O=C(O)/C(=C\c1cccc(F)c1)c1ccc(S(=O)(=O)N2CCCCC2)s1	u	1%	56µM*	-28%	-27%	u
SMILES	BAZ2B block	HP1b binding inh	G9a inh	Sfp PPTase inh	L3MBTL1 block	JMJD2A Tudor
COc1ccc(N2CCN(C(=O)c3nc(SC)ncc3Cl)CC2)cc1	-30%	27%	10µM*	x	x	-18%
Cc1ccc(-c2cn3c(n2)sc2cc(C(=O)NCCCc4ccccc4)ccc23)c(C)c1	63%	148%	98%[59 µM]	x	x	90%
COc1ccc(N2CCN(Cc3nc4c(c(=O)n(C)c(=O)n4C)n3CCc3ccccc3)CC2)cc1	-3%	3%	7.9µM*	-5%	-2%	-19%
CN1CCN(CCCCOc2ccc(F)cc2)CC1	-2%	43%	-31%	-4%	-4%	14%[57.1 µM]
Cc1cc2ccccc2n1CCNC(=O)c1ccccc1	u	-11%	u	50µM*	-18%	u
CCOC(=O)c1c(C)n(-c2ccc(C)cc2)c2ccc(O)c(CN(C)C)c12	u	-8%	45µM*	u	0%	u
CC(C)(C)c1cc(C(=S)N2CCCC2)cc(C(C)(C)C)c1O	u	-22%	x	40µM*	-3%	u
O=C1c2ccccc2C(=O)N1c1ccc(O)cc1	x	15%	x	x	x	-16%
CC(NC(=O)/C=C/c1ccco1)c1nc2ccccc2n1Cc1ccccc1F (stereo not given)	-38%	3%	u	u	-2%	-24%
CCn1ncc(NC(=S)Nc2ccc(OC)c(OC)c2)c1C(N)=O	79µM*	0%	45µM*	32µM*	-7%	u
CCC(C)NC(=S)N1CCN(C)CC1 (stereo not given)	-25%	u	40µM*	-18%	x	u
CNC(=S)N(CCc1c(C)[nH]c2ccc(Cl)cc12)Cc1cccnc1	71µM*	-12%	6%[2.33 µM]	-12%	x	u
CC1CCN(C(=O)CN2CCSc3ccccc32)CC1	-19%	25%	7%[12.7 µM]	x	x	-8%
O=C(O)CN1C(=O)/C(=C\c2ccccc2OCc2ccc(Cl)cc2Cl)SC1=S	u	-13%	32µM*	u	u	56µM*
Cc1ccc(C)c(NC(=O)c2ccc3ccccc3n2)c1	6%	22%	5%	-13%	x	-6%
COc1ccccc1-c1n[nH]c(=S)n1N	u	16%	13µM*	45µM*	x	u
c1ccc(COc2ccccc2CNC2CCCC2)cc1	-10%	19%	-16%	-4%	30%[11.4 µM]	-18%
COc1ccc(NC(=S)Nc2cccc3cnccc23)cc1	-37%	-19%	25µM*	u	-10%	-33%
